Gal4-VP16 FLuc: VP16 counterscreen qHTS for inhibitors of ROR gamma transcriptional activity; Drosophila S2 Gal4-VP16 UAS-luciferase, luminescence, 20 h; Potency, µM (top dose mostly 53.6 µM), without a hit: at the highest dose activity, negative = inhibition, hits mostly inhibitors; actives 3.5% (n = 310,000);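 note: Gal4-VP16 expression switched on by copper sulfate through the metallothionein promoter; nearly all actives have a fitted effect of over 50% in size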
RORg inh: qHTS for inhibitors of ROR gamma transcriptional activity | Nuclear receptor ROR-gamma (Mus musculus), P51450 | Drosophila S2 Gal4-RORgamma UAS-luciferase reporter, 20 h | Potency, µM (series often up to 53.6 µM), inactives show at the highest dose activity change, negative = inhibition, hits mostly inhibitors | actives 5.4% (n = 310,000) | AID 2551, 2010; note: nearly all actives have a fitted effect of over 60% in size
Target sequence (P51450 whole entry, looked up, the tested form may be a part): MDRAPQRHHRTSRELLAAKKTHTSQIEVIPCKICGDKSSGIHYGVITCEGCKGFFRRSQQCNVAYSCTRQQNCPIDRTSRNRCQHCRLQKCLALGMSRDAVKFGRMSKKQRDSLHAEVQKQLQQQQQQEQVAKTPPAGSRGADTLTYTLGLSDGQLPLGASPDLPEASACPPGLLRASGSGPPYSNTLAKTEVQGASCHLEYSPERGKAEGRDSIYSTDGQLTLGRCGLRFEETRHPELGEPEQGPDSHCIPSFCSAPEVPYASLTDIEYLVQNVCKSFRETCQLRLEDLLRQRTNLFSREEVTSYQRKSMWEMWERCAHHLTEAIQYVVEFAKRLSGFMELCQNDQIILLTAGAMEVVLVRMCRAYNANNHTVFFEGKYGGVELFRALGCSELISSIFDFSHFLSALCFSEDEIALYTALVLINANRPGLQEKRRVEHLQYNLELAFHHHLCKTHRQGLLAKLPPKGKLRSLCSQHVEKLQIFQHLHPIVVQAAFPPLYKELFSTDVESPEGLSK
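In this cell-based reporter format, copper sulfate (700 uM final) drives Gal4–ROR gamma fusion expression from a metallothionein promoter in Drosophila Schneider cells; compounds preincubated 1 hr, reporter read after 20 hr at ambient temperature.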
TDP1 cell noCPT: qHTS for Inhibitors of human tyrosyl-DNA phosphodiesterase 1 (TDP1): qHTS in cells in absence of CPT; Potency, µM (series often up to 46.2 µM), without a hit: at the top dose activity change, negative = growth inhibition, most hits filed as inhibitors; DT40 Tdp1-/- hTDP1 cells, no CPT, ATP luminescence, 48 h; actives 15% (n = 420,000); AID 686978, 2013; note: nearly all actives have a fitted effect of over 55% in size
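DT40 Tdp1-/-;hTDP1 cells, no CPT (DMSO vehicle only), 400 cells/well; compounds pin-transferred; ≥48 hr, 37 °C; CellTiter-Glo 30 min RT dark, luminescence read.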
DT40 TDP1 CPT: qHTS for Inhibitors of human tyrosyl-DNA phosphodiesterase 1 (TDP1): qHTS in cells in presence of CPT; AID 686979, 2013; Potency, µM (top dose mostly 46.2 µM), for the others: at the highest dose activity change, negative = growth inhibition, most hits filed as inhibitors; actives 12% (n = 420,000); chicken DT40 Tdp1-/-;hTDP1 cells + 20 nM CPT, ATP luminescence, 48 h; note: nearly all actives have a fitted effect of over 55% in size
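Chicken DT40 Tdp1-/- cells stably complemented with human TDP1 were seeded at 400 cells/well in medium containing 20 nM camptothecin, exposed to pin-transferred compounds, and grown at 37 °C for at least 48 hr. Viability was read as ATP luminescence.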
ELG1 DNA repair: qHTS screen for small molecules that inhibit ELG1-dependent DNA repair in human embryonic kidney (HEK293T) cells expressing luciferase-tagged ELG1. Potency, µM (series often up to 46.1 µM), for inactives: at the highest dose activity change, negative = inhibition, hits mostly inhibitors. HEK293T ELG1-luciferase reporter, luminescence, 16 h; DNA damage induced by 5-fluorouridine. actives 2.3% (n = 330,000); note: nearly all actives have a fitted effect of over 55% in size
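Reporter activity after DNA damage by 5-fluorouridine is monitored. Compound-treated cells incubate 16 hr at 37 °C, then ONE-Glo is added for 30 min before luminescence reading.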
12-LOX inh: Primary qHTS assay for inhibitors of human arachidonate 12S-lipoxygenase (ALOX12): Round 2. purified 12hLO, xylenol orange hydroperoxide absorbance. Potency, µM (highest dose often 108 µM), inactives show top-dose activity change, negative = inhibition, most hits filed as inhibitors. actives 1.1% (n = 580,000). AID 1671190, 2021
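Purified human 12hLO at 150 nM in 25 mM Hepes, 0.01% Triton X-100, pH 7.0, preincubated 15 min at room temperature with compound. Reaction started with 40 uM arachidonic acid, 30 min at room temperature. Hydroperoxide measured by Fe-xylenol orange, 573/405 nm absorbance ratio.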
* marks the source's active call; other numbers are inactive results; i = inactive; u = inconclusive; x = no result shown; ! = not confirmed by another sample; [ ] = dose if it differs, or a comment. Shown are actives, neighbours in structure and some others; about 15% of the full set was active somewhere. Calls come from the whole dose curve; as a rule, active = well fitted curve in the direction sought with a large enough effect; inconclusive = small, poorly fitted or top-dose-only effect, or another doubt; inactive = no such curve, though single readings can be large; an effect the other way counts as inactive or inconclusive. % is set by controls: 0 for no effect and ±100 for the full control effect; potency is the fitted concentration of half-maximal effect.

SMILES	Gal4-VP16 FLuc	RORg inh	TDP1 cell noCPT	DT40 TDP1 CPT	ELG1 DNA repair	12-LOX inh
COc1ccccc1N=c1scc(-c2ccc(S(=O)(=O)N3CCCC3)cc2)n1C	x	x	2.9µM*	5.2µM*	x	-20%
CC[C@@H](CO)NC(=O)[C@H]1C=C2c3cccc4c3c(cn4C)C[C@H]2N(C)C1	4%	-4%	13µM*	8.4µM*	x	u
Cc1ncc2c(n1)C[C@@H]1CC[C@H]2N1C(=O)c1sccc1C	x	x	x	x	x	-2%
O=C1NC(=O)N(c2ccccc2)C(=O)/C1=C\C=C\c1ccccc1	10µM*	u	2.6µM*	2.1µM*	u	25µM*
CS(=O)(=O)N1CCC2(C1)N=C(c1cccnc1)C(=O)N2 (stereo unspecified)	x	x	x	x	x	26%[176 µM]
C[C@H](CO)N1C[C@H](C)[C@@H](CN(C)C(=O)c2ccc3c(c2)OCO3)Oc2cc(/C=C/c3ccccc3)ccc2S1(=O)=O	x	x	8.2µM*	21µM*	x	-8%
O=C(Cc1c(-c2ccccc2)nc2ccc(Br)cn12)N1CCCC1	x	x	u	-27%	x	-46%
O=C(O)C1=NOC2CN(Cc3cncs3)CC12 (stereo unspecified)	x	x	x	x	x	13µM*
COc1cc2c(cc1OCC1CC1)NC(=O)C21CCN(C(=O)c2ccnn2C)CC1	x	x	x	x	x	-2%[176 µM]
CC(C)[C@@]1(NC(=O)[C@H]2CC3c4cccc5[nH]cc(c45)C[C@H]3N(C)C2)O[C@@]2(O)C3CCCN3C(=O)[C@@H](Cc3ccccc3)N2C1=O (stereo partly specified)	-3%	25%[10 µM]	15µM*	15µM*	x	u
COc1ccc(C(=O)Nc2ccc(-c3cc(C(F)(F)F)nn3-c3ccccc3)cc2)cc1OC	x	x	13µM*	18µM*	x	-12%
O=S(=O)(c1cccs1)N1C[C@@H](c2ccc(F)cc2)[C@@H]2[C@H]1C1CCN2CC1	x	x	x	x	x	-21%
CC/C(=C\C=C\[C@@H]1C=C[C@@H]2CCC[C@H]2[C@@H]1C(=O)c1ccc[nH]1)[C@@H]1O[C@@H]([C@@H](C)C(=O)O)CC[C@@H]1C	10µM*	u	5.8µM*	7.3µM*	-15%	x
COC(=O)C1=C(c2ccc(F)cc2OCc2ccccc2)C[C@@H]2CC[C@H]1N2C(=O)NCc1ccc(C(F)(F)F)cc1	x	x	u	23µM*	u	11%
Cn1nc(C(C)(C)C)cc1C(=O)N1CCCCC1c1cc(C(=O)Nc2ccc(F)c(Cl)c2)no1 (stereo unspecified)	x	x	u	21µM*	x	0%
COc1ccccc1N1CCN(Cc2ccc(F)cc2)CC1	-1%	5%	-29%	-24%	4%	-1%
COc1ccccc1N1CCN(S(=O)(=O)c2ccc3c(c2)oc(=O)n3C)CC1	-13%	26%	u	-3%	5%	0%
CC1=CC(=C2C(=O)NC(=S)NC2=O)C=C(C(F)(F)F)N1CCc1ccccc1	-3%	8%	x	x	2%	x
c1cc(CNCCc2ccc3c(c2)OCO3)ccn1	4%	-9%	-11%	-29%	u	u
O=c1[nH]c2ccccc2n1C1CCN(C(CCc2ccccc2)c2nnnn2C2CCCC2)CC1 (stereo unspecified)	x	x	16µM*	18µM*	x	-25%
CCc1nc2c(OCc3ccc(C(F)(F)F)cc3)cccn2c1N(C)C(=O)C(C)C	x	x	26µM*	u	x	-4%
Cc1ccc2cc(CNCCc3ccccc3C)c(=O)[nH]c2c1	-9%	u	18µM*	u	-11%	-29%
COc1ccc(-c2cc([C@H]3CN4CC[C@H]3C[C@@H]4CNS(=O)(=O)c3ccc(Cl)cc3)n(C)n2)cc1OC	x	x	x	x	x	6%
O=C1NC(=O)C(=Cc2cc3c(cc2[N+](=O)[O-])OCO3)C(=O)N1	-11%	12%	u	-3%	16%	u
Cc1cc(-c2nnn(CCCOC(C)(C)C)c2C)ccc1-c1cn(CCCOC(C)(C)C)nn1	x	x	6.5µM*	8.2µM*	x	11%
SMILES	Gal4-VP16 FLuc	RORg inh	TDP1 cell noCPT	DT40 TDP1 CPT	ELG1 DNA repair	12-LOX inh
C=C[C@H]1CN2CC[C@H]1C[C@@H]2CNCc1ccc(SC)cc1	x	x	x	x	x	-8%[176 µM]
CC(=O)OCC12CC(OC(=O)CC(C)C)C(C)=CC1OC1C(O)C(OC(C)=O)C2(C)C12CO2 (stereo unspecified)	x	x	0.023µM*	0.023µM*	x	11%
O=c1c2ccccc2[se]c2ccccc12	x	x	x	x	x	10%
CCCCn1c(=O)c(C(=O)NC(C)c2ccccc2)c(O)c2ccccc21 (stereo unspecified)	u	u	u	u	-10%	0%
C[C@@H]1CNCCN1c1ccc(N2CC[C@H](O)C2)c(C#N)c1	x	x	x	x	x	-28%
NCCc1ccc(OCc2ccccc2)c(OCc2ccccc2)c1	x	x	12µM*	16µM*	-19%	u
CCOC(=O)c1ccc(NC(=O)C2C3C=CC(O3)C2C(=O)O)cc1 (stereo unspecified)	1%	9%	x	x	u	x
COC(=O)C1=C(c2ccc(F)cc2F)C[C@@H]2CC[C@H]1N2C(=O)N1CCC(O)(c2ccc(Cl)cc2)CC1	x	x	18µM*	21µM*	u	-15%
COc1cc(C2SCC(=O)Nc3[nH]ncc32)ccc1OCC(C)C (stereo unspecified)	x	x	x	x	x	-6%
O=C1NC(=O)N(c2cccc(Br)c2)C(=O)/C1=C/c1ccsc1	-1%	18%	u	u	24%	45µM*
C=CCN1CC[C@]23c4c5ccc(O)c4OC2C(=O)CC[C@]3(O)C1C5 (stereo partly specified)	1%	19%	1%	22%	x	x
COc1cc(-n2c(=S)[nH]c3ccccc3c2=O)c(Cl)cc1Cl	5.6µM*	2.8µM*	26µM*	u	3%	u
CCC1=CCN(CCc2c(C)[nH]c3ccccc23)CC1	x	x	0.58µM*	2%	x	-6%
CCn1cc2nc(SCc3cc(C)ccc3C)n(Cc3ccc(OC)cc3)c(=O)c2n1	x	x	7.3µM*	10µM*	x	-25%
COc1cc(C2C(C#N)=C(N)Oc3cc(O)ccc32)cc(OC)c1OC (stereo unspecified)	-4%	-35%	1µM*	1µM*	u	-21%
CCCCn1c(C)c(C(=O)OCC)c2c(CN3CCOCC3)c(O)ccc21	9%	18%	-17%	-21%	u	u
C=C[C@@H]1C[C@@]1(C)[C@@H](NP(=O)(c1ccccc1)c1ccccc1)c1ccccc1	u	-20%	15µM*	u	-9%	9%
CC1=NOC2(CCN(Cc3ccsc3)C2)C1 (stereo unspecified)	x	x	x	x	x	42%[176 µM]

Screening results: PubChem, National Center for Advancing Translational Sciences (NCATS)
